Source: ChEMBL document CHEMBL3988442, “University of Dundee, Small-Polar-MMV Screening Library” (2021)
The campaign covered roughly 69,000 compounds. About 420 (0.61%) showed an effect of 50% or more. This is one part of a sample in which strong results are shown more often than they occur.

The compounds below were run against T1, Histidine--tRNA ligase (Leishmania infantum) (UniProt A4I591) (assay: Leishmania infantum Histidine tRNA synthetase (LdHisRS)). Conditions: 30 µM.
T1 sequence (whole entry): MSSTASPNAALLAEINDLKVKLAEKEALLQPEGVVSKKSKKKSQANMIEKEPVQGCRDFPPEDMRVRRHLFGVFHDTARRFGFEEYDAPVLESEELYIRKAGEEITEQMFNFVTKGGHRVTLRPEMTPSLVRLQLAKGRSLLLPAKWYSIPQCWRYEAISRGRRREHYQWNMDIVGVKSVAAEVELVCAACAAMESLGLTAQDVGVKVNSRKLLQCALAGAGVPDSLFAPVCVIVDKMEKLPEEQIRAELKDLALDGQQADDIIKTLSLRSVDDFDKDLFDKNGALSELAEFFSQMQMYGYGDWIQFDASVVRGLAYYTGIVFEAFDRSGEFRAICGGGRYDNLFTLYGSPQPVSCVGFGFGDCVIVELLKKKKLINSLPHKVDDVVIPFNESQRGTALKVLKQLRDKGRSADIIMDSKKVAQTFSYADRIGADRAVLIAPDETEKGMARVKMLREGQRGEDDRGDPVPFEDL
Assay type: functional
Set-up: scale not given: in the data most compounds retested in dose-response had high values

Structure (SMILES) | Percent Effect
CN(C)CCN1C(=O)CC[C@@H]2[C@H]1CCN2C(=O)c1ccc(C#N)cc1 | 17.1%
CS(=O)(=O)N1C[C@@H]2COC[C@@H](CC(=O)N3CCCO3)[C@@H]2C1 | 7.89%
COc1cccc(C(=O)N2C[C@@H](c3ccccc3)[C@@H]3NCCCC[C@@H]32)c1 | 10.3%
Cc1ccc(C(=O)N2CC[C@@]3(O)CCN(C(=O)N(C)C)C[C@H]3C2)cc1Cl | -2.13%
Cc1ccoc1C(=O)N1CCO[C@H]2[C@H](OCC3CCOCC3)CC[C@@H]21 | 7.55%
CCC1=N[C@@]2(CC[C@@H]3CN(Cc4ccc(F)cc4)C[C@@H]32)C(=O)N1C | 8.18%
Cc1cc(N2CCN(CC(=O)N(C)C)CC2)nc(-c2ccncc2)n1 | 51.4%
COc1ccccc1C(=O)N1CCOC2(CCCN(C(C)=O)C2)C1 (stereo unspecified) | 8%
Cc1nc[nH]c1CN1C[C@@H]2CC[C@H](C1)N(C(=O)CCc1cnn(C)c1)C2 | 16.4%
Cc1nnc(NCc2ccccc2Cl)c(C#N)c1C | 52.3%
Cn1cc(C(=O)N2CC[C@@H]3[C@@H]2CCN3c2ncc(F)cn2)cn1 | 14.3%
CCCS(=O)(=O)N1C[C@@H](Oc2ncccc2F)[C@H]2OCCC[C@H]21 | 8.22%
Cc1nccn1-c1cccc(C2CCCN(C3CCCC3)C2)n1 (stereo unspecified) | 65.2%
CN(CC(O)CO)c1nc(-c2cccnc2)nc2c1CCNC2 (stereo unspecified) | 7.85%
O=C1CC(c2ccc(C(=O)O)cc2)c2ncn(-c3cccnc3)c2N1 (stereo unspecified) | 30%
COCCOc1ccc(F)cc1NCc1nc2ccccc2n1C | 13.2%
O=C(NCCCC(=O)N1CCN(CC2CC2)c2ccccc21)C1CC1 | 11.8%
CN1CCN(Cc2cccc(NCc3cc[nH]n3)c2)CC1 | 12.3%
CCn1nc2c(cc1=O)CN(Cc1nc(CCOC)no1)CC2 | 23.4%
O=C(C1CCOC1)N1CCC(OCc2ccccc2)CC1 (stereo unspecified) | 16.8%
Cc1cccc(C(=O)N2CCn3cnc(COCC4CC4)c3C2)c1 | 34.5%
CNc1cc2c(nn1)CCN(C(=O)c1cc(F)cc(F)c1)C2 | 21.3%

Structure (SMILES) | Percent Effect
CN(C)CCN1C(=O)C[C@@H]2[C@@H]1CCN2S(=O)(=O)c1ccccc1 | 13.6%
CCOc1c(Cl)cc(Cl)cc1CNCCCn1ccnc1 | 58.3%
Cn1cc(CCC(=O)N2C[C@@H]3CC[C@H](C2)N(Cc2ccccn2)C3)cn1 | 24.1%
COCC(=O)NC[C@@]1(COc2cnccn2)C[C@@H](O)[C@@H](O)C1 | 10.8%
Cc1cc(C)n(C2CN(CC(=O)N(C)Cc3ccsc3)C2)n1 | 43.8%
CC(C)CN1C(=O)CO[C@@H]2CN(C(=O)N(C)C)C[C@H]21 | 8.77%
Cn1cc(NC(=O)c2cccc(C(F)(F)F)c2)c(=O)n(C)c1=O | 22.9%
CCC1CN(CC(=O)N2CCC2)CCN1CCOC (stereo unspecified) | 28.6%
CNc1nc2c(s1)C(c1cc(Cl)ccc1F)CC(=O)N2 (stereo unspecified) | 42.5%
CC(=O)N(Cc1noc(C)n1)C1CCN(Cc2cccc(C#N)c2)C1 (stereo unspecified) | 63.2%
O=C(Nc1cccn(CC(F)(F)F)c1=O)c1ccncc1F | 17.1%
CNC(=O)[C@H]1C[C@@H]2CN(C(=O)c3ccco3)C[C@@H]2N1S(C)(=O)=O | 17%
O=C1[C@H]2CN(CC3CC3)C[C@H]2CN1Cc1cccc(F)c1 | -1.5%
O=C(c1cscn1)N1CC[C@@H]2[C@@H]1CCN2c1ccccn1 | 10.5%
CN(Cc1ccsc1)C(=O)Nc1ccc(S(=O)(=O)N(C)C)cc1 | -30.3%
CN1CCCC1c1cccc(Cc2ccccc2F)n1 (stereo unspecified) | 16.7%
O=C(Cc1ccco1)N1C[C@H]2CCC[C@@]2(COc2cccnc2)C1 | 24%
CN(CCCOc1ccccc1Cl)C(=O)CN1CCNC1=O | 24.8%
Cn1ccc(NC(=O)CN2C[C@H]3CC[C@@H]2CN(Cc2ccccn2)C3)n1 | 0%
O=C(c1cc(-c2ccco2)cs1)N1CCCC1 | 55%
Cc1ccccc1-c1ncc(CNCc2csc(C(C)C)n2)s1 | 20%
Cn1cc(NC(=O)N2CCCC2c2ccccn2)ccc1=O (stereo unspecified) | 108%

Structure (SMILES) | Percent Effect
O=C(c1cscn1)N1C[C@H]2CCCC(OCc3cccnc3)[C@H]2C1 (stereo partly specified) | 17%
O=C1CC[C@H]2[C@H](CCN2C(=O)C2CCOCC2)N1Cc1ccncc1 | 17.5%
Cc1cnc(N2C[C@@H]3[C@@H](C(=O)NCC(C)C)CCS(=O)(=O)[C@@H]3C2)nc1 | 12.3%
CCn1cc(C(=O)Nc2cc(C(=O)OC)ccc2C(=O)OC)cn1 | 10.3%
O=C1CCC(C(=O)Nc2ccc(=O)n(Cc3ccccc3Cl)c2)N1 (stereo unspecified) | 20.5%
O=C1CCC(C(=O)Nc2ccc(=O)n(Cc3ccc(Cl)c(Cl)c3)c2)N1 (stereo unspecified) | 95.2%
Cn1cc(NC(=O)c2ccccn2)cc(Br)c1=O | 15.4%
COCCN1CC[C@H]2CN(Cc3ccc(C)s3)C[C@@H]2C1=O | 7.69%
CC(C)c1ccc(C(=O)O)cc1S(=O)(=O)Nc1ccc(=O)n(C)c1 | 84.6%
CC(C)CCC(=O)Nc1ccc2oc(=O)n(CCN(C)C)c2c1 | 27.7%
COCC(=O)N1CCC(C)(c2cc(O)[nH]n2)CC1 | 17.1%
O=C(c1ccc(S(=O)(=O)NC2CCC2)cc1)N1CC[C@H]2CNC[C@H]21 | -8.06%
CN(CCN1CCOCC1)C(=O)CCCc1ccccc1 | 11.4%
Cc1cnc(C(=O)N2C[C@H]3CC[C@@H]2CN(c2cnccn2)C3)cn1 | 18.6%
CC(=O)N1CCO[C@@H]2CN(S(=O)(=O)c3ccc(C)cc3)CC[C@@H]2C1 | 50.9%
Cc1ccc(N2CC[C@H]3C[C@H](C(=O)NCc4ccco4)O[C@H]3C2)nn1 | 18.1%
Cn1ccnc1CN1CCN(c2ncnc3ccsc23)CC1 | 11%
COc1ccc(CNCCC(=O)N2CCc3sccc3C2)cc1O | 26.9%
COc1ccc(CC(=O)N2C[C@@H]3COC[C@]3(CN(C)C)C2)cc1 | -47.1%
O=C(O)CN1CCC(F)(F)C2(CCN(c3ccccc3)C2)C1 (stereo unspecified) | 53.9%
CCS(=O)(=O)N1C[C@H]2C[C@H](C(=O)N(C)C)[C@@H](C1)O2 | 6.57%
CCc1cccc(OCCCN(C)C(=O)CN2CCNC2=O)c1 | 8.85%

Structure (SMILES) | Percent Effect
O=C(CN1C[C@H]2C[C@H](OCc3ccccc3)C[C@H]2C1)N1CCOCC1 | 15.7%
CCC1=NN2C(=N)/C(=C\c3cccn3-c3ccc(Br)cc3)C(=O)N=C2S1 | 11%
COC[C@@]12CCC[C@@H]1CN(C(=O)CN(C)C)C2 | 5.77%
O=C(N[C@@H]1CN(c2ncccn2)C[C@@H]2CCCO[C@@H]21)c1ccnnc1 | 22.9%
CCC(C)C(=O)Nc1ccc2oc(=O)n(CCN(C)C)c2c1 (stereo unspecified) | 27.7%
Cn1cc(NS(=O)(=O)c2ccc3c(c2)CCCC3)ccc1=O | 41.8%
Cc1nc(CN2C[C@@H]3CN(C(=O)NC(C)C)C[C@@H]3C2=O)cs1 | 2.94%
Cc1noc(C)c1C(=O)N1C[C@H]2CCC[C@@]2(COc2ccccn2)C1 | 17.6%
N#Cc1c(SCCN2CCCCC2)sc2c(O)cc(O)nc12 | 24.7%
COCc1nc(CNc2cccc(-c3nc(C)c(C)o3)c2)cs1 | 0%
CN(C)c1nccc(N2CCO[C@H]3CN(Cc4nccn4C)C[C@H]32)n1 | 3.19%
COCc1csc(NC(=O)NCc2ccsc2)n1 | 14.3%
c1cnnc(N2CCCC(NCc3nc(-c4ccco4)no3)C2)c1 (stereo unspecified) | 0.926%
CC(C)=CCN1C[C@H]2CC[C@@H]1CN(C(=O)Cn1c(C)cc(C)nc1=O)C2 | 23.8%
Clc1ccc(C2(CNC3=NCCN3)CC2)cc1 | 18.6%
COc1cccc(C(=O)NC(c2ccccn2)[C@H]2CC[C@H](CN)CC2)c1 (stereo partly specified) | 39.1%
Cc1cc(C(=O)N2C[C@@H]3COC[C@]3(COCc3cccnc3)C2)no1 | 12.6%
Cc1nnc(N2CC[C@H]3O[C@H](C(=O)NCc4ccccn4)CC[C@H]32)s1 | 20%
Cc1ccccc1NC1CCN(C(=O)CCc2ccco2)CC1 | 12.5%
CNC(=O)[C@@H]1CC[C@@H]2[C@@H](CCN2Cc2cn(C)c3ccccc23)O1 | 13.2%
CC(CCc1cccn1C)NC(=O)Nc1cccn(C)c1=O (stereo unspecified) | 38.4%
Cc1nnc(NCCC(=O)NCc2ccccc2)c(C#N)c1C | 31.5%

Structure (SMILES) | Percent Effect
Cn1ccnc1Sc1ccc(N)cn1 | 91%
COc1cccc2c1ccn2CC(=O)N1CCCC(C(=O)O)C1 (stereo unspecified) | 7.89%
Cn1cccc1C(=O)NC[C@]12COC[C@H]1CN(Cc1nccs1)C2 | 12.8%
CCCn1nc2c(cc1=O)CN(Cc1ccccn1)CC2 | 75.8%
Cc1ccc(Cl)cc1NC(=O)Cn1cc(C(=O)O)ccc1=O | 6.67%
CC(C)c1nc2cc(NC(=O)Cn3ccccc3=O)ccc2o1 | 12%
Cc1ccc(N2CC[C@@H]3[C@@H]2CCN3C(=O)c2cscn2)nn1 | 7.89%
Cn1nc2c(cc1=O)CN(Cc1nc(-c3ccco3)no1)CC2 | 91.4%
COc1cccn(CC(=O)N2CCC3(CCNCC3)C2)c1=O | 116%
CN(CCCc1ccccc1)C(=O)c1ccccc1NCC(=O)O | 16.9%
CCC(C)CNc1ccc2oc(COC)nc2c1 (stereo unspecified) | 94.2%
CCc1ccc(C(=O)N2C[C@@H]3COC[C@@H](C(=O)NC)[C@@H]3C2)cc1 | 14%
Cn1nc(Cn2ccnc2)c2c1CN(c1ncccn1)C2 | 3.51%
c1cnc(N2CCO[C@H]3[C@H](OCC4CC4)CC[C@@H]32)nc1 | 8.11%
CC(C)NC(=O)[C@]12COC[C@H]1CN(Cc1cnn(C)c1)C2 | 12.5%
NC(=O)C1=NC2=NS(=O)(=O)c3ccccc3N2N1Cc1ccc(Br)cc1 | 59.7%
CCCc1nc(CNC2(c3nccs3)CCCC2)cs1 | 15.1%
CN(C)c1ncc(-c2c(-c3ccccc3)ncn2C(CO)C(=O)O)cn1 (stereo unspecified) | 72.8%
